# HIF-2a block: inhibitors of HIF-2a | AID 624352 | 786-0 RCC cells HIF-2a reporter, luciferase luminescence, overnight | actives 0.72% (n = 360,000) | inhibition, % at 18.8 µM;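 active = inhibition of the luminescence signal of 40% or more relative to plate controls, in a single-dose primary screen at 18.75 µM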
# CF NFkB block: inhibitors of cystic fibrosis induced NF-kB. KKLEB NF-kB-GFP reporter, PAF-induced, GFP fluorescence overnight. inhibition, % at 5 µM. actives 0.86% (n = 360,000);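 active = at least 50% inhibition at 5 µM, scaled per plate between neutral and stimulator controls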;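 note: PAF is a Pseudomonas aeruginosa culture filtrate used as stimulus; plate controls were PAF-stimulated DMSO wells for no effect and unstimulated DMSO wells for full effect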
# Peg3 promoter: Peg3 promoter activity inhibition; inhibition, % at 20 µM; HeLa PEG-Prom luciferase reporter, luminescence, overnight; actives 1.7% (n = 360,000);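 active = inhibition of at least 50% at 20 µM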
# TROY NFkB inh: inhibitors of TROY-dependent NF-kB signaling; AID 1347056; inhibition, % at 10 µM; actives 0.98% (n = 360,000); Q293 LMP1-TROYcd NF-kB luciferase reporter, 4 h;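 active = compounds whose plate-normalised and pattern-corrected inhibition of the luciferase reporter signal at the single screening dose is 50% or more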
# TWEAK-Fn14 inh: TWEAK-Fn14 signaling inhibition. TWEAK-stimulated Fn14 reporter cells, luciferase luminescence, 8 h. inhibition, % at 10 µM. actives 2% (n = 360,000); in the data active = inhibition above about 50%
# KKLEB tox: counter-screen for CF NF-kB inhibitors: cytotoxicity; actives 0.36% (n = 360,000); KKLEB CF airway cells viability, ATPlite luminescence, overnight; hits give low values; cells stimulated with P. aeruginosa culture filtrate; activity change (cytotoxicity), % at 5 µM;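 active = corrected activity change at or below -50% at 5 µM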
# Active calls of the source: *; . = not tested or not shown; ! = repeats disagree. An excerpt weighted towards active compounds, which were near 4% of everything screened.
SMILES,HIF-2a block,CF NFkB block,Peg3 promoter,TROY NFkB inh,TWEAK-Fn14 inh,KKLEB tox
CC(C)(C)c1ccc(/C=C/C(=O)NC2=NCCS2)cc1,-167.9,-8.1,-185.8,53.4*,50.4*,-8.5
c1csc(-c2nc3ccccn3c2NC2CCCCC2)c1,-17.9,6.3,-5.4,-65.5,0.8,2.5
CCOC(=O)c1[nH]c2ccccc2c1NC(=O)c1ccc(Br)o1,-24.9,-31.7,25.0,-5.1,65.6*,11.7
CC(C)CC(N)c1csc(Nc2ccccn2)n1 (configuration not stated),-39.6,25.2,-17.3,-11.8,-12.6,-11.3
Cc1cc(C)n(CCCN2CCC(C(=O)Nc3cccc(-c4cccc(F)c4)c3)CC2)n1,9.8,13.5,69.4*,5.2,-13.6,-12.1
COc1ccc2[nH]c(=O)c(CN(CCO)S(=O)(=O)c3c(C)ccc4nsnc34)cc2c1,22.5,17.2,-3.7,14.3,-16.6,0.3
COc1cc(OC)nc(Nc2nc(C(N)CCc3ccccc3)cs2)n1 (configuration not stated),16.4,11.1,15.7,3.9,-32.4,-17.2
CC(C)C(NC(=O)c1ccccc1F)C(=O)NCc1ccccc1 (configuration not stated),9.8,1.9,12.4,7.9,-1.1,6.3
O=S(=O)(Nc1nc(-c2sccc2Cl)cs1)c1cc(Cl)ccc1Cl,3.2,31.1,11.6,57.8*,-17.7,-8.2
COc1ccc(OC)c(S(=O)(=O)Nc2cc3c4c(c2)C(C)C(=O)N4CCC3)c1 (configuration not stated),15.9,-0.9,-17.9,57.4*,-8.2,6.2
CCc1c(C2(O)CCCCC2)[nH]c2ccc(C(F)(F)F)cc12,-13.3,16.4,47.2,56.5*,15.7,27.1
CCCCc1ccc(NC(=O)CSc2nc(=O)n(CCN(C)C)c3c2CCC3)cc1,12.0,16.7,26.2,10.3,14.6,-5.6
Cc1cccc(-c2nc3c(c(=O)c4ccccc4n3C)c(=O)n2-c2ccccc2)c1,8.3,-1.0,3.1,2.3,-17.6,5.4
O=C(CCl)N=c1sccn1Cc1cccc2ccccc12,25.5,91.3*,33.5,-12.5,48.0,-98.5*
C(=N\NC1=Nc2cccc3cccc1c23)/c1ccccn1,-214.2,51.3*,-75.8,18.9,62.8*,-26.4
O=C(Cc1nnc(NC(=O)c2ccccc2)s1)N/N=C\c1ccc(O)c(O)c1,17.3,9.2,7.4,-9.4,7.8,-2.2
Cc1sc(-n2c(C)cc(/C=C3\SC(=S)NC3=O)c2C)c(C#N)c1C,-127.1,-22.3,75.3*,-9.8,16.0,-19.9
CC(OC(=O)c1ccc(O)cc1)C(=O)Nc1nc(-c2ccccc2)cs1 (configuration not stated),-70.5,-17.3,-23.9,41.6,55.1*,11.0
CC(C)C(=O)Nc1nnc(CSCc2ccccc2F)s1,-37.8,6.2,-24.8,-15.3,-17.4,-5.7
COc1ccc(C=NNc2nc3ccccc3s2)cc1,-3.9,-2.5,-66.3,57.4*,78.1*,-16.7
Oc1ccc(C[C@H]2CN([C@@H](Cc3ccccc3)CN3CCC[C@@H]3CN3C(=S)NC[C@@H]3Cc3ccccc3)C(=S)N2CC2CCCCC2)cc1,0.1,23.8,-0.6,9.7,8.5,-10.2
O=C(O)[C@@H](O)[C@H](O)C(=O)O,2.4,4.5,-0.8,6.6,-1.1,-61.2*
Oc1ccc(C[C@H]2CN([C@@H](Cc3ccccc3)CN3CCCC3CN3C(=S)NC[C@@H]3Cc3ccccc3)C(=S)N2CCc2ccccc2)cc1 (some centres not stated),-3.5,.,.,2.1,11.8,.
Cc1ccc(S(=O)(=O)N(C(=O)c2ccco2)c2cc3sc(=O)oc3c3ccccc23)cc1,2.0,63.9*,10.9,27.5,1.0,-28.0
Cc1ccnc(Nc2nc(-c3ccccc3)cs2)c1,-231.0,12.7,-327.7,7.8,52.7*,-14.0
SMILES,HIF-2a block,CF NFkB block,Peg3 promoter,TROY NFkB inh,TWEAK-Fn14 inh,KKLEB tox
COc1ccc2nc(N=Nc3ccc(N(C)C)cc3)sc2c1,-138.0,6.8,24.8,47.2,41.4,-74.2*
CC(C)=CCc1cc([C@@H]2COc3c(ccc4c3C=CC(C)(C)O4)C2)c(O)cc1O,-3.7,-8.2,83.8*,10.1,63.4*,-6.2
Cc1cccc(OC(C)C(=O)NC2CCS(=O)(=O)C2)c1C (configuration not stated),17.7,-23.8,-5.2,14.3,23.7,7.6
CC(=O)c1ccc(NC(=O)COC(=O)/C=C/c2cccs2)cc1,-5.7,-14.2,-12.3,-0.4,15.9,-11.2
CCC1Oc2ccc(C)cc2N(CC(=O)NCC2CCCO2)C1=O (configuration not stated),6.6,-28.2,14.3,-1.0,1.2,-1.4
COC(=O)c1c(C)[nH]c(C(=O)C(C)OC(=O)C2CC(=O)N(CCc3ccccc3)C2)c1C (configuration not stated),-12.7,-3.1,11.4,-7.2,9.0,-0.2
COc1ccc(C(=O)N/N=C/C(=O)c2ccccc2)cc1,-283.8,14.2,-270.6,-8.7,18.7,-9.5
Cc1ccc(NC(=O)c2ccc(NS(=O)(=O)c3ccc4[nH]c(=O)[nH]c4c3)cc2)nc1,11.0,0.7,-9.5,21.9,7.1,9.0
CSCCC(NC(=O)c1ccco1)C(=O)N1CCN(c2ccccc2O)CC1 (configuration not stated),17.1,-3.4,11.8,13.1,3.4,0.9
COc1ccc(-c2coc3c(C(=O)NCc4ccc(C(F)(F)F)cc4)cccc23)c(C)c1,-4.1,11.6,6.9,16.3,20.9,-8.5
O=C(/C=C/c1ccco1)Nc1ccccn1,-109.2,29.1,-104.8,-44.0,50.0,-16.2
Cc1cccc(-n2ncc3c(N(CCO)CCO)ncnc32)c1,-214.9,-9.5,-215.0,-64.2,88.3*,-7.2
Cc1sc2ncnc(N3CCC(C(=O)Nc4ccc(OC(F)F)c(Cl)c4)CC3)c2c1C,7.9,10.4,18.1,51.1*,25.3,-3.6
Cc1cccc(C)c1Nc1nnc(SCC(=O)Nc2cc(S(=O)(=O)N3CCCCC3)ccc2Cl)s1,19.4,-7.5,16.5,25.3,12.4,-0.3
COc1ccc(N(C(=O)c2cccnc2)S(=O)(=O)c2ccc(Cl)cc2)cc1,5.5,14.4,14.2,40.6,4.5,9.2
N#CC1=C(N)Oc2cc(O)c(C=Nc3ccccc3)cc2C1c1ccccc1 (configuration not stated),30.7,41.4,-12.4,-61.9,-6.8,15.8
Cc1nc2c(-c3ccc(Cl)cc3)cnn2c(N)c1-c1ccc(F)cc1,10.0,8.2,44.4,79.6*,94.5*,-23.8
Cc1cccc(OCC(=O)Nc2ccc3c(c2)nc(CN2CCCCC2)n3C)c1,-2.7,-9.1,-2.4,57.5*,81.0*,9.0
CC1(C(=O)NCc2ccccc2Br)CCN1Cc1ccc2ccccc2c1 (configuration not stated),5.5,13.4,2.2,28.6,7.2,-17.3
Cc1ccccc1C(=O)Nc1ccc2c(c1)OCCO2,-47.5,11.9,-56.1,-12.2,57.8*,0.2
CCn1c(Sc2ccc([N+](=O)[O-])cn2)nnc1-c1ccco1,33.8,34.2,9.2,4.0,54.6*,-8.8

# Screening results (PubChem BioAssay)
